Screens deposited in PubChem BioAssay by several laboratories.
V-ATPase pHluor: regulators of yeast V-ATPase proton transport; S. cerevisiae, pHLuorin cytosolic pH fluorescence; response, % at 10 µM; 350,000 tested, 0.37% active; AID 504577; in the data active means response mostly above about 7.3%, no sharp cut-off; inactive means mostly below about 5.4%; further: actives read high
zVAD death inh: blocks zVAD induced death of L929 cells | L929 zVAD necroptosis rescue, ATP luminescence, 24 h; with zVAD 60 µM | viability rescue, % at 10 µM | 220,000 tested, 0.38% active;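 active means activation, scaled between plate controls, above about 75%, limit read from the data; inactive means activation under that limit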
Wee1 stabilizer: blocks degradation of human Wee1 kinase; P30291; HeLa Luc-Wee1K328M stability, luciferase luminescence; 100% = proteasome inhibitor MG132 effect; reporter increase, % at 5 µM; 220,000 tested, 1.2% active;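 active means activation above the mean of all tested compounds plus 3 SD, set per screening run, cut at about 8.8% in these data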;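 further: cells exposed to compound for 20 h before luminescence read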
Target sequence (P30291 whole entry K328M): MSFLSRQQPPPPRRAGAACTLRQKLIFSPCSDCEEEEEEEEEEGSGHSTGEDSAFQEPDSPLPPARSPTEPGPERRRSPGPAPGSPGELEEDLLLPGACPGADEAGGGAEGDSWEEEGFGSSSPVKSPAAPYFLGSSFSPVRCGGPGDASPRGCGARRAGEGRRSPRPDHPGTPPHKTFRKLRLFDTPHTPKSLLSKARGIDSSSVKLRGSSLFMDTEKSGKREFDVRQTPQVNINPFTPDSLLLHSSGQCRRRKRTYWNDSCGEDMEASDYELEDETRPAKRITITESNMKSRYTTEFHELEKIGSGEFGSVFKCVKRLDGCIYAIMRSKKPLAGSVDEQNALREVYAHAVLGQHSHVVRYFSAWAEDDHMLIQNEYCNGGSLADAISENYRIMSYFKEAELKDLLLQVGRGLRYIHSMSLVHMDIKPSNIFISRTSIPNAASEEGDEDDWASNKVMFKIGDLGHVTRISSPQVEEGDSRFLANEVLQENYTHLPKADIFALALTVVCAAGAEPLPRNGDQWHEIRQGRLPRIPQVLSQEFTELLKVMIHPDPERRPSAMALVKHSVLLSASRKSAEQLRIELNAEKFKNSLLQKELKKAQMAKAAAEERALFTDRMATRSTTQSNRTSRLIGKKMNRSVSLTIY
TNF necrop inh: blocks TNF-alpha induced death of Jurkat FADD-/- cells; Jurkat FADD-/- TNF necroptosis rescue, ATP luminescence, 24 h; 0 = TNF only, 100 = no-TNF cells; activation (protection from cell death), % at 10 µM; 220,000 tested, 0.068% active; AID 463075;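 active means activation, meaning protection from cell death, of at least 50% relative to plate controls; inactive means activation below 50%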;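 further: necroptosis triggered by 40 ng/mL TNF-alpha added together with compound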
HSV replic up: increases HSV replication in cells | HSV replication augmentation in cells, fold increase | maximum fold increase | 220,000 tested, 0.005% active | AID 1956; in the data active means maximum fold increase above about 1.5; inconclusive means no clear call, values can overlap the other calls; tested in PC3 cells
A number is an active result; – = inactive; ? = inconclusive; · = no result given. In the library only some 1.4% were active in any assay of this set; here they are far more common.

SMILES	V-ATPase pHluor	zVAD death inh	Wee1 stabilizer	TNF necrop inh	HSV replic up
CCOc1ccc(C(=O)C(CCC(CN(C)C)C(=O)c2ccc(OCC)cc2)CN(C)C)cc1 (stereo not drawn)	9.6	–	–	–	–
CCOC(=O)N1CCN(c2ccccc2OC)CC1	–	–	9.6	–	–
CC1CCc2nc3ccccc3c(C(=O)OCC(=O)N3CCc4ccccc43)c2C1 (stereo not drawn)	15.7	–	–	–	–
CC(C)CNS(=O)(=O)c1ccc(OCC(=O)Nc2ccc(F)cc2F)cc1	–	–	9.0	–	–
COc1ccc(C(=O)CN2C(=O)c3ccccc3C2=O)cc1	–	–	–	–	–
COCCCNC(=O)/C=C1\Sc2ccccc2N(Cc2ccccc2F)C1=O	–	–	9.7	–	–
O=C(NCCNc1ccc([N+](=O)[O-])cc1)c1cccc(Br)c1	–	–	9.4	–	–
Cc1ccc(C(=O)NNC(=S)NC(=O)c2ccco2)cc1	–	–	–	–	–
COc1ccc(CCNC(=O)CCCCCNc2nc(=S)[nH]c3ccccc23)cc1OC	–	–	10	–	–
O=C(NC(=O)c1ccccc1O)c1ccc(C(F)(F)F)cc1	–	–	9.1	–	–
COc1cc(N/N=C(\C)c2ccc(O)c(C)c2)nc(-c2ccccc2)n1	–	–	–	–	–
CCc1ccccc1N/C(=N\S(=O)(=O)c1ccccc1)C(F)(F)F	–	–	10.2	–	–
Cc1ccccc1OC(C)C(=O)Nc1ccc(S(=O)(=O)N2CCCC2)cc1 (stereo not drawn)	–	·	·	·	·
Cn1ncc2c(NNC(=O)c3ccccc3Cl)ncnc21	–	–	9.3	–	–
O=C(Cn1nnc(-c2ccc(Cl)cc2)n1)NCCC1=CCCCC1	–	–	–	–	–
CC(Oc1ccc2c(=O)c(-c3ccc(Cl)cc3)c(C(F)(F)F)oc2c1)C(=O)O (stereo not drawn)	–	–	–	–	–
Cc1noc(/C=C/c2cccs2)c1S(=O)(=O)N1CCC(C(=O)NCCCN2CCCC(C)C2)CC1 (stereo not drawn)	–	–	9.2	–	–
COc1ccc(NC(C)c2ccccc2)cc1 (stereo not drawn)	–	–	–	51.5	–
O=[N+]([O-])c1cccc(CSC2=NCCN2S(=O)(=O)c2ccccc2)c1	–	·	·	·	·
CCc1ccc2[nH]c(O)c(N=Nc3nc(-c4ccccc4)cs3)c2c1	–	–	9.7	–	–
Cc1nnc(SCC(=O)Nc2ccc(N3CCOCC3)cc2)n1Cc1ccccc1	23.1	·	·	·	·
CSCCC(NC(=O)OC(C)(C)C)C(=O)Oc1ccc2c(=O)c(-c3ccc4c(c3)OCCO4)coc2c1 (stereo not drawn)	–	–	9.9	–	–
Clc1ccc(-n2ncc3c(NCC4CCCO4)ncnc32)cc1 (stereo not drawn)	–	–	9.6	–	–
COc1cc(S(=O)(=O)N2CCN(C(=O)c3cccs3)CC2)ccc1NC(C)=O	–	·	·	·	·
C/C(=N\Nc1ncnc2sc(C)c(C)c12)c1ccccn1	70	·	·	·	·
SMILES	V-ATPase pHluor	zVAD death inh	Wee1 stabilizer	TNF necrop inh	HSV replic up
CN(C)S(=O)(=O)N(CC(=O)N1CCOCC1)c1ccccc1	–	–	–	–	–
COc1ccccc1C(=O)OCC(=O)NC1CCCC1	258.9	·	·	·	·
C(=C\c1ccncc1)/c1ccncc1	–	–	–	–	–
O=[N+]([O-])c1ccc(Nc2ccccc2F)nc1	–	–	–	72.9	–
C(=Cc1cccnc1)c1ccncc1	–	·	·	·	·
O=C(COc1ccccc1Cl)NC(=O)NC1CCCC1	–	–	–	57.4	–
CS(=O)(=O)N1N=C(c2cccs2)CC1c1ccco1 (stereo not drawn)	–	–	–	–	–
CC(C)c1nc(SCC(=O)Nc2cccc(S(N)(=O)=O)c2)n[nH]1	–	–	10	–	–
CCN1CCN(CCNC(=O)c2ccc(/C=C3\Sc4ccccc4N(Cc4ccccc4F)C3=O)cc2)CC1	–	–	–	–	–
COc1ccc(C(=O)C(CCCCC(CN(C)C)C(=O)c2ccc(OC)cc2)CN(C)C)cc1 (stereo not drawn)	–	–	–	–	·
c1ccc2c(c1)Nc1nccnc1S2	–	85.5	–	–	·
O=C1Nc2cccnc2Sc2ccccc21	–	–	–	–	–
C[C@@H]1CN([C@@H](C)CO)S(=O)(=O)c2ccc(Br)cc2O[C@H]1CN(C)C(=O)C1CCC1	–	·	·	·	·
O=[N+]([O-])c1ccc(Nc2ccc(Cl)cc2)nc1	–	–	–	81.1	–
O=C(Nc1ccc2c(c1)OCCO2)c1cc2sccc2n1Cc1ccccc1	–	–	–	–	–
